Measurements as given in PubChem BioAssay AID1508600 (Functional Genomics Laboratory (NCATS/FGL), 2020).
The campaign covered roughly 53,000 sequences. About 3,700 (7%) were called active. This is one part of a sample in which actives are shown more often than they occur. Values without a mark were called inactive.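 Rule for the calls: active = gene knockdowns whose robust z-score for IL-1 alpha signal is at least 2 or at most -2, so actives lie on both sides; inactive = the rest.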

Assay: Components of the Cytosolic LPS Sensing Pathway: Gene Identification via Genome-wide siRNA Screen;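 note: robust z of the log signal after scaling to non-targeting control siRNA wells of the plate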
Settings: RAW264.7 macrophages, IL-1a HTRF, actives lie on both sides, screened at 100 nM (by protocol), cells primed 5 h with Pam3CSK4 first
Outline: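 Knockdown: 100 nM siRNA, 48h, RAW264.7. Stimulation: Pam3CSK4 5 h, then LipidA via TransIT-TKO 24 h. Output: supernatant IL-1a HTRF, negative-control-normalized, log robust z-score; viability by CellTiter-Glo.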

Sequence	z-score
GGGAUAAUAAUGUUGAUUGTT against Mrc1	-0.152
CGAAGAUAUUACUAUUCUGTT against Lama2	1.65
GAUGCACACGUGGGAAGACTT against Cdpf1	2.25 (active)
GGUCUGGUGGAGUUGAGAATT against Ccdc80	-0.617
GGAUCCAUCCGUCUCUAAGTT against Rprd2	0.628
GGGAAUUCACACUGUCUGGTT against Tmem176a	-1.73
CCUUGUCGAGCACAUGAGATT against Zfp69	0.0825
GGUGUGUUUUAUGUGUCCCTT against Ctif	2.62 (active)
GGAGACUGAGGAAGAAUCUTT against Atcay	-0.302
GCAACAACGAGUCAUGGCUTT against Plcd1	-0.502
GGAACAUCAAGGGAAUUAUTT against Zfp638	2.36 (active)
GGAUCUACGCAAGCAAGCATT against Oxnad1	2.12 (active)
GGGAUGUUUUGUUUUUAACTT against Mlc1	0.384
GCACGAUGUACCUGAAUCUTT against Ifitm5	0.387
GGCAGACAAGUUGUUAAAATT against Nusap1	-0.913
GGAUUGUAAUAAUGGAGCCTT against H2-M10.4	2.94 (active)
CCUCUGUGAUUUCAUUCUUTT against Hhip	-0.991
CCGAUUUUUACUUUUAGCUTT against Slc16a7	1.86
GGACAAAAACAAACAUGAGTT against Vwa3a	-0.665
CCAUGAGGAUGAUUACCUATT against Cnga2	-0.947
CCUGGAAACUAUUUUGAUGTT against Katnal2	0.0379
GCGGCAUUCGUCCAAAUUGTT against Trpt1	0.938
CCACCAUGACUGCAAAUGUTT against Olfr1469	-0.817
GCCAGUAUGCUGUAUGGCUTT against Bcas3	-0.712
GACCCUUUUCACCAAGACATT against Tecr	0.989
GCUAUAGCGCGGAAAUGGATT against Dclk3	-0.531
GCCACUCUUUAAGAAUCUATT against Abcf1	-0.552
GGACACCAUUGGCUCCUUATT against Tmub1	1.63
GGGACAAUUAGAAAGACAUTT against Mtif2	0.982
